Assay results reported in ChEMBL document CHEMBL1201862, “PubChem BioAssay data set” (2004).
The campaign covered roughly 400,000 compounds. About 2,100 (0.53%) were called active. Roughly 14% stayed inconclusive and do not appear here. How the calls were made is not given here. The entries come from a sample that favours actives as a whole.

These compounds were tested against Ataxin-2 (Homo sapiens) (UniProt Q99700) (assay: qHTS for Inhibitors of ATXN expression.).
Assay type: functional

Chain of Ataxin-2 (Homo sapiens) (Q99700 whole entry): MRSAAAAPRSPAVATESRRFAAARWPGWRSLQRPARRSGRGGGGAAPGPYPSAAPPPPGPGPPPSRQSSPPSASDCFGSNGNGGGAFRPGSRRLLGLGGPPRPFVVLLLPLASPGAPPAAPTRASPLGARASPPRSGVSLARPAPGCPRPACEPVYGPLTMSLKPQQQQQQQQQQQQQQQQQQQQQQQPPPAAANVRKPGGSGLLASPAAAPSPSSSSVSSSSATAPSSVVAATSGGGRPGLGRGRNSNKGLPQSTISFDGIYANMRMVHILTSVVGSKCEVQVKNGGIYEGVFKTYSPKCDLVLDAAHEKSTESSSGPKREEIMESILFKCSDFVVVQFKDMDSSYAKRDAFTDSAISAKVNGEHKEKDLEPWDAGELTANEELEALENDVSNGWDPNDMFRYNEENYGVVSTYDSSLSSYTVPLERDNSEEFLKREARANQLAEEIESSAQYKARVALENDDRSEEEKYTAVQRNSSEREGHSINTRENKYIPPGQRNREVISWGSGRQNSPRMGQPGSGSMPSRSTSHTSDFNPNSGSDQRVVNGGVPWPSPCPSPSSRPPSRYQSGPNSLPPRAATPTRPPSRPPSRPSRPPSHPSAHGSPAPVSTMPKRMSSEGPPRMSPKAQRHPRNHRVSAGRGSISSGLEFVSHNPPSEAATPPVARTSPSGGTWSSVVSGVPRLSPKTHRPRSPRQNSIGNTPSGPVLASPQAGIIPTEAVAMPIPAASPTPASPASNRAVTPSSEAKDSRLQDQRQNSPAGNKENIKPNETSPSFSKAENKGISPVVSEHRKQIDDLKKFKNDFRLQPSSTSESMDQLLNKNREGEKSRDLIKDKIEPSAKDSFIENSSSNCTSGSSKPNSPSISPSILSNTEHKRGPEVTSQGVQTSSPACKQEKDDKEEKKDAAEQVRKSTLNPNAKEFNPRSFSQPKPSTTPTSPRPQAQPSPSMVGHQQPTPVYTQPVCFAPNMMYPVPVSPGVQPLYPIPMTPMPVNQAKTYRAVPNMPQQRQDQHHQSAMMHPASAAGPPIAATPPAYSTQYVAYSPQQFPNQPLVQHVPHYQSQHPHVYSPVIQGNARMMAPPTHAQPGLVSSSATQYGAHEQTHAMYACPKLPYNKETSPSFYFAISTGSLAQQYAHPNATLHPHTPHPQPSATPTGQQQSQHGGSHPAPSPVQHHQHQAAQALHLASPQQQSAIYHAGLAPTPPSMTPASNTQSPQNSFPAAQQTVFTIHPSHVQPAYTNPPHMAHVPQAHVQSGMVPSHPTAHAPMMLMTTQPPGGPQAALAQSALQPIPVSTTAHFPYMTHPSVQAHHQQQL

Q: How did the Potency turn out when `COc1ccc(Cl)cc1NC(=O)CCS(=O)(=O)c1cccc2nonc12` was run?
A: inactive

Q: With `Cc1cc2nc3ccc(N(C)C)cc3nc2cc1N` as the compound, how does the Potency read?
A: 25.1 µM (active)

Q: `O=c1oc2cc(O)ccc2cc1-c1ccccc1` was tested. Which Potency did it give?
A: inactive

Q: How did the Potency turn out when `COC(=O)Cc1c(C)c2cc3c(c(C)c2oc1=O)OCN(CCc1ccc(F)cc1)C3` was run?
A: inactive

Q: For `CCCN1C/C(=C/c2cccc([N+](=O)[O-])c2)C(=O)/C(=C/c2cccc([N+](=O)[O-])c2)C1`, which Potency is on record?
A: 4.47 µM (active)

Q: With `O=C(NCCNC1CCC(c2ccccc2)CC1)c1cccs1` (stereo not drawn) as the compound, how does the Potency read?
A: inactive

Q: For `Cc1ccc(-n2c(=O)c(C#N)cc3c(=O)n4ccccc4nc32)cc1C`, which Potency is on record?
A: inactive

Q: How did the Potency turn out when `COc1ccc2cc3cc(C(=O)Nc4ccc5c(c4)OCCO5)oc3nc2c1` was run?
A: 28.2 µM (active)

Q: For `CCOc1ccc(/C=C/C2=Cc3c(sc(NC(=O)CSc4n[nH]c(N)n4)c3C#N)C(C)(C)C2)cc1`, which Potency is on record?
A: 39.8 µM (active)

Q: For `CCCSc1nc2c(c(=O)[nH]c(=O)n2C)n1Cc1ccccc1`, which Potency is on record?
A: inactive

Q: `CCOC(=O)c1cc([N+](=O)[O-])cc([N+](=O)[O-])c1Sc1[nH]cnc2ncnc1-2` was tested. Which Potency did it give?
A: 29.9 µM (active)

Q: Which Potency does the source give for `C#Cc1cccc(Nc2nc(NC(C)C)nc3ccsc23)c1` here?
A: 28.2 µM (active)

Q: With `Cc1cc(-c2ccccc2)nc2oc(C(=O)NN)c(N)c12` as the compound, how does the Potency read?
A: inactive

Q: For `Cc1c(O)ccc2c(CN3CCOCC3)cc(=O)oc12`, which Potency is on record?
A: inactive

Q: How did the Potency turn out when `C=C1CC(COc2ccc3c(C)c(Cl)c(=O)oc3c2)(c2ccccc2)OC1=O` (stereo not drawn) was run?
A: 9.47 µM (active)

Q: Which Potency does the source give for `Cc1cc(C)cc(NC(=O)c2sc3nc(C)cc(C)c3c2N)c1` here?
A: inactive

Q: For `COc1cccc2sc(N(CCCN(C)C)C(=O)CCS(=O)(=O)c3ccccc3)nc12`, which Potency is on record?
A: 20 µM (active)

Q: For `O=c1ccc2cc(O)c(O)cc2o1`, which Potency is on record?
A: inactive

Q: `CC(C)(C)c1ccc(C(=O)Nc2cccc3c(=O)[nH][nH]c(=O)c23)cc1` was tested. Which Potency did it give?
A: inactive

Q: How did the Potency turn out when `O=C(Nc1nccs1)c1ccc(-c2ccc([N+](=O)[O-])cc2)o1` was run?
A: inactive

Q: How did the Potency turn out when `CCOc1cc(CNC(C)(C)CO)cc(Br)c1OCc1ccc(Cl)cc1Cl` was run?
A: 39.8 µM (active)

Q: With `COc1ccc(-c2nc(CSCC(=O)N3CCN(c4ccccc4F)CC3)c(C)o2)cc1` as the compound, how does the Potency read?
A: 31.6 µM (active)

Q: `CNC(=O)Nc1cc(C(F)(F)F)cc(C(F)(F)F)c1` was tested. Which Potency did it give?
A: inactive

Q: For `CCc1cc2c(-c3ccccc3)cc(=O)oc2c2c1OCN(Cc1ccc(C)cc1)C2`, which Potency is on record?
A: inactive

Q: Which Potency does the source give for `CC(C(=O)NCC1CCCCC1)N(C)CC(=O)Nc1ccc(N2CCOCC2)cc1` (stereo not drawn) here?
A: inactive

Q: With `Cc1cccc2nc(-c3ccccn3)c(Nc3ccc(F)cc3)n12` as the compound, how does the Potency read?
A: 20 µM (active)

Q: `CCN(CC)c1nc2ccccc2nc1C(C#N)C(=O)NCCc1ccccc1` (stereo not drawn) was tested. Which Potency did it give?
A: inactive

Q: For `O=c1cc(Cl)c(-c2ccccc2)nn1Cc1ccc(Cl)cc1`, which Potency is on record?
A: inactive

Q: `Cc1nn(C)c(Sc2ccccn2)c1[N+](=O)[O-]` was tested. Which Potency did it give?
A: inactive

Q: `CCOc1ccc(NC(S)=Nc2cccnc2)cc1` was tested. Which Potency did it give?
A: inactive

Q: `CCCCCCn1c(=O)n2n(c1=O)C[C@]1(OC(=O)NCC3CCCCC3)CN(S(=O)(=O)c3ccc(C)cc3)C[C@]1(O)C2` was tested. Which Potency did it give?
A: 31.6 µM (active)

Q: `CC(=O)Nc1ccc(OS(=O)(=O)c2cc(Cl)ccc2C)cc1` was tested. Which Potency did it give?
A: inactive

Q: How did the Potency turn out when `C=CCN1C(=O)[C@@H]2Cc3c([nH]c4ccccc34)C(c3cc(OC)c(OC)c(OC)c3)N2C1=S` (stereo partly drawn) was run?
A: inactive

Q: Which Potency does the source give for `CC(C)n1/c(=N/C(=O)c2ccco2)c(C#N)cc2c(=O)n3ccccc3cc21` here?
A: inactive

Q: Which Potency does the source give for `CCOc1cc(Br)c(/C=C2/C(=O)N(C)C(=S)N2CC(=O)OC)cc1OC` here?
A: inactive

Q: For `COc1cc(/C=C(/C#N)c2nc3ccccc3[nH]2)ccc1OCC(=O)Nc1ccccc1C(C)C`, which Potency is on record?
A: inactive

Q: For `Cc1ccc(CN2CCSCC2)cc1`, which Potency is on record?
A: inactive

Q: Which Potency does the source give for `Cc1nn(-c2ccccc2)c(C)c1C(=O)OCC(=O)Nc1ccccc1Cl` here?
A: inactive

Q: With `Cn1c(S(=O)(=O)c2ccc([N+](=O)[O-])cc2)nc(Br)c1Br` as the compound, how does the Potency read?
A: inactive

Q: `Cc1nonc1CC(=O)N1CCCC(C(=O)c2ccc(Cl)cc2)C1` (stereo not drawn) was tested. Which Potency did it give?
A: inactive

Q: `O=C(NCc1ccccc1)c1cnc2ccccc2c1O` was tested. Which Potency did it give?
A: inactive

Q: For `Nc1ccc(-c2c3ccccc3nc3ccccc23)cc1`, which Potency is on record?
A: inactive

Q: How did the Potency turn out when `c1cn2c(NC3CCCC3)c(-c3ccc(N4CCOCC4)cc3)nc2cn1` was run?
A: inactive

Q: `COc1ccccc1-c1cc(C(=O)Nc2cc(C)n(Cc3ccc(Cl)cc3)n2)no1` was tested. Which Potency did it give?
A: 28.2 µM (active)

Q: `CCc1cc(=O)oc2cc(O[C@@H]3O[C@H](CO)[C@@H](O)[C@H](O)[C@H]3O)c(Cl)cc12` was tested. Which Potency did it give?
A: inactive

Q: For `O=C(Nc1ccc(F)cc1)c1nc(S(=O)(=O)Cc2ccccc2)ncc1Cl`, which Potency is on record?
A: 25.1 µM (active)

Q: `COc1ccc(-c2csc(-c3cccs3)n2)cc1OC` was tested. Which Potency did it give?
A: inactive

Q: `Cc1ccc(C(=O)NCCC(C)C)cc1NC(=O)c1nsc2ccccc12` was tested. Which Potency did it give?
A: 25.1 µM (active)

Q: For `COc1ccc(N2C(=O)c3cccc4c(N(C)CCO)ccc(c34)C2=O)cc1`, which Potency is on record?
A: inactive

Q: For `Cc1ccc(NC(=S)N(CCCN2CCCC2)Cc2cccn2Cc2ccc(Cl)cc2)cc1`, which Potency is on record?
A: 39.8 µM (active)

Q: Which Potency does the source give for `Nc1ccc2c(c1)Oc1ccccc1C=C2` here?
A: inactive

Q: For `Clc1ccccc1N1CCN(Cc2ccco2)CC1`, which Potency is on record?
A: inactive

Q: `CCOC(=O)c1c(NC(=O)c2ccc(S(=O)(=O)N(C)C3CCCCC3)cc2)sc2c1CCN(C(C)C)C2` was tested. Which Potency did it give?
A: inactive

Q: For `Cc1onc(-c2c(Cl)cccc2Cl)c1NC(=O)NNc1ccccn1`, which Potency is on record?
A: inactive

Q: For `CCc1nc2ccc(C(=O)Nc3ccc(Cl)c(Cl)c3)cn2c1N(C)Cc1ccc(OC)cc1`, which Potency is on record?
A: 20 µM (active)

Q: How did the Potency turn out when `C=C1C(=O)[C@]23C[C@H]1CC[C@H]2[C@]1(C)[C@@H](OC(C)=O)CC[C@@](C)(C(=O)O)[C@H]1C[C@@H]3O` was run?
A: 11.2 µM (active)

Q: How did the Potency turn out when `Cc1ccccc1CS(=O)(=O)Cc1ccc(C(=O)NCCCN2CC(C)CC(C)C2)o1` (stereo not drawn) was run?
A: 8.91 µM (active)

Q: For `C/C(=N\NC(=O)c1ccc(C(=O)N/N=C(\C)c2ccco2)o1)c1ccco1`, which Potency is on record?
A: inactive

Q: For `Cc1cccc(-n2c(SCC(N)=O)nc3c(oc4ccccc43)c2=O)c1`, which Potency is on record?
A: 20 µM (active)

Q: `Cc1csc(N/N=C/c2ccccn2)n1` was tested. Which Potency did it give?
A: 28.2 µM (active)

Q: `CCOC(=O)C1CCN(S(=O)(=O)c2ccc3c4c(cccc24)C(=O)N3CC)CC1` was tested. Which Potency did it give?
A: inactive

Q: With `CCOCCCNC(=O)c1ccc2nc(-c3ccc(OC)c(OC)c3)c(-c3ccc(OC)c(OC)c3)nc2c1` as the compound, how does the Potency read?
A: inactive

Q: How did the Potency turn out when `CC1=C(C(=O)N2CCCCCC2)CC(CC(=O)NCCCCc2ccccc2)C(=O)N1CCC1=CCCCC1` (stereo not drawn) was run?
A: 17.8 µM (active)
